Assay results published in PubChem BioAssay AID449762 (Southern Research Specialized Biocontainment Screening …, 2010).
Hit rate of the full screen: of about 330,000 compounds, about 1,900 (0.58%) were called active. Not shown: some 4% with an inconclusive outcome. These entries were drawn from the full list. Measured potencies and affinities stand elsewhere. Values without a mark were called inactive. Cut-off read from the data, not from the text of the source: inconclusive = inhibition above about 70% without an active follow-up result; inactive = below that.

Assay: M. tuberculosis growth inhibition, HTS (AID 449762);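 note: bacterial growth assessed after seven days of incubation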
Conditions: M. tuberculosis H37Rv growth inhibition, 7H9 media; at 25 µM; stronger effect = higher value

| Structure (SMILES) | inhibition |
| --- | --- |
| Cc1nc2ccc(NC(=O)N3CCN(c4ccccn4)CC3)cc2s1 | -4.34% |
| O=C(O)c1ccc(N=NN2CCCC2)cc1 | -3.03% |
| CC1CCc2sc(C(=O)NC3CCCCC3)cc2C1 (centres undefined) | -9.17% |
| CNC(=O)c1cc2c(s1)CCCCCC2 | -5.87% |
| Nc1cccc(-c2ccc(CO)o2)c1 | 10.1% |
| NC(=O)C1CCN(CC(=O)N2N=CCC2c2ccccc2)CC1 (centres undefined) | -1.72% |
| CCC(=O)N1CCc2cc(S(=O)(=O)N3CCCC3)ccc21 | -9.42% |
| Cc1occc1C(=O)NN=C1C2CC3CC(C2)CC1C3 | -8.34% |
| Cc1ccc2[nH]c3c(N4CCOCC4)ncnc3c2c1 | -3.57% |
| COc1ccc2[nH]c3c(N4CC(C)OC(C)C4)ncnc3c2c1 (centres undefined) | -0.53% |
| COc1cc2[nH]c3c(N4CCC(C(N)=O)CC4)ncnc3c2cc1OC | 6.79% |
| Cc1ccc2c(c1)[nH]c1c(N3CCN(Cc4ccccc4)CC3)ncnc12 | 3.28% |
| COc1ccc(N2CCN(c3ncnc4c3[nH]c3ccccc34)CC2)cc1 | -0.78% |
| COc1cc2[nH]c3c(N4CCN(c5ccc(Cl)cc5)CC4)ncnc3c2cc1OC | -5.15% |
| O=C(COC(=O)c1ccccc1NS(=O)(=O)c1cccs1)NC1CCCCC1 | 4.13% |
| CCCCOc1ccc(C(=O)NCC(=O)NC2CCC(C)CC2)cc1 (centres undefined) | 9.03% |
| Cc1c(NC(=O)Nc2ccc(C(C)(C)C)cc2)c(=O)n(-c2ccccc2)n1C | 1.52% |
| Cc1cc(NC(=O)C(C)C)ncc1NC(=O)c1ccco1 | 4% |
| Cn1c(SCc2ccccn2)nnc1-c1cnccn1 | -3.38% |
| O=S(=O)(Nc1ccccc1N1CCOCC1)c1c(F)cc(F)cc1Br | -10.8% |
| CCN(C[C@H]1N[C@@](CC)(C(=O)OC)[C@H]2C(=O)N(Cc3ccccc3)C(=O)[C@@H]12)C(=O)Nc1ccc(C(F)(F)F)cc1 | -6.29% |
| CCN(C[C@H]1N[C@@](Cc2ccccc2)(C(=O)OC)[C@H]2C(=O)N(Cc3ccccc3)C(=O)[C@@H]12)C(=O)Nc1ccc(F)cc1 | 3.17% |

| Structure (SMILES) | inhibition |
| --- | --- |
| O=C(/C=C/c1ccc(OCCCF)cc1)Nc1ccnc(-c2cccnc2)n1 | -3.34% |
| COc1ccc(CNC(=O)/C=C/c2ccc(OCCCF)cc2)cc1 | 0.02% |
| CC(C)(C)NC(=O)C(=O)NNC(=O)c1ccco1 | -5.31% |
| Cc1ccccc1N(CC(=O)NCc1ccncc1)S(C)(=O)=O | 1.64% |
| CSc1ccc(C(=O)C2CCCN(C(=O)c3ccc4c(c3)OCO4)C2)cc1 (centres undefined) | 1.02% |
| CSc1ccc(C(=O)C2CCCN(C(=O)c3nonc3C)C2)cc1 (centres undefined) | 12.6% |
| Cc1ccc(Cn2c([N+](=O)[O-])cnc2C)cc1 | 2.64% |
| Cc1ccc(S(=O)(=O)N(C)CC(=O)Nc2ccc3c(c2)OCO3)cc1 | -3.43% |
| Cc1ccc(C(=O)OCN2C(=O)c3ccccc3C2=O)c(O)c1 | 2.23% |
| CNC(=O)C12CC3CC(C1)CC(c1ccc(C)cc1)(C3)C2 | 5.19% |
| COc1ccccc1NC(=O)C12CC3CC(C1)CC(c1ccc(C)cc1)(C3)C2 | -6.68% |
| COCC1CCN(Cc2nc(Cc3ccccc3Cl)no2)CC1 | 4.51% |
| COC(=O)Cn1c(=NC(=O)C(C)(C)C)sc2c(C)cc(C)cc21 | -0.87% |
| CC(C)C[C@]1(c2ccccc2)ON(c2ccccc2C(F)(F)F)C1=O | -1.86% |
| CC[C@]1(c2ccccc2C)ON(c2ccccc2C(F)(F)F)C1=O | 0.115% |
| CN1CCN(CCCNC(=O)CCCOc2cc(=O)n(C)c3ccccc23)CC1 | -3.75% |
| CCCCCCCN1C(N(C)C)=NC[C@@H]1Cc1ccccc1 | 1.63% |
| Cc1cccc(-n2ccc(=O)c(C(=O)Nc3ccc(S(=O)(=O)Nc4nccc(C)n4)cc3)n2)c1 | 6.8% |
| CCOC(=O)c1cccc(NS(=O)(=O)c2c(C)[nH]c(C)c2C(=O)N2CCCC2)c1 | 12.7% |
| Cc1cc(NC(=O)/C(C#N)=C/c2ccc(-c3ccc(SC(F)F)cc3)o2)n(-c2ccccc2)n1 | 4.12% |
| COC(=O)/C(C#N)=C/c1ccc(-c2ccc(S(N)(=O)=O)cc2)o1 | -0.94% |
| C=CCn1c(O)c(C(C)=Nc2cccc(C(=O)O)c2)c(=O)[nH]c1=O | -1.56% |

| Structure (SMILES) | inhibition |
| --- | --- |
| Cc1cc(C(=O)NNC(=O)c2sccc2C)c(C)o1 | -4.39% |
| CCN1CCN(C(c2cccs2)C(C)NS(=O)(=O)c2ccc(Br)cc2)CC1 (centres undefined) | -2.6% |
| O=C(Nc1nccs1)c1ccc(S(=O)(=O)N2CCCCC2)cc1 | -7.33% |
| CSCCC(NC(=O)COc1ccccc1)C(=O)NCCOc1ccc(C)cc1 (centres undefined) | 1.39% |
| COc1ccc(OC)c(S(=O)(=O)Nc2cc3c4c(c2)CCC(=O)N4CCC3)c1 | -8.72% |
| CC(=O)c1c(C(C)=O)c(C)n(-c2cccc([N+](=O)[O-])c2)c1C | 4.11% |
| Cc1cc(C(=O)CCl)c(C)n1-c1c(C)n(C)n(-c2ccccc2)c1=O | 64.9% |
| N#CCCCCn1c(-c2cncs2)nc2ccccc21 | -10.4% |
| Oc1ccc(C=NCCc2ccccc2)cc1 | 0.33% |
| CCSc1nc2ccccc2n1Cc1cccc([N+](=O)[O-])c1 | -1.33% |
| Cc1ccc(OC(=O)c2ccc(C)c(C)c2)cn1 | 38.4% |
| CCCCOc1ccc(C(=O)Oc2cccnc2)cc1 | 50% |
| CO/N=C/C(C#N)=C/c1ccc(OC)c(OC)c1 | 2.72% |
| CCCCn1c2ccccc2c2cc(CC(N)=O)ccc21 | 2.07% |
| COc1ccc(CCNC(=O)c2ccc(Cl)cc2)cc1 | 15.5% |
| COc1ccc(NC(=O)CCC(=O)OCc2ccc(C(=O)Oc3ccc(Cl)cc3)cc2)cc1 | -10.2% |
| O=C(CNC(=O)c1ccco1)OCc1ccc(C(=O)c2ccccc2)cc1 | 14.1% |
| COc1ccc(C(=O)NCC(=O)NCC(=O)OCc2ccc(Cl)cc2)cc1 | 8.99% |
| O=C(CCC(=O)OCc1ccc(Br)cc1)Nc1ccccc1 | -10.8% |
| O=C(CNC(=O)c1ccco1)NCC(=O)OCc1ccc(C(=O)Oc2ccc(Cl)cc2)cc1 | -2.15% |
